# Sampled rows, rich in hits. Any-hit rate of the full collection: about 19%.
# HT1080NT lethal – qHTS for induction of synthetic lethality in tumor cells producing 2HG: qHTS for the HT-1080-NT fibrosarcoma cell line; HT-1080-NT fibrosarcoma viability, CellTiter-Glo ATP luminescence, 48 h; Potency, µM (highest dose often 46.1 µM), for inactives: at the top dose activity, negative = less viability, hits mostly cytotoxic; 360,000 tested, 1.6% active;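 further: NT is the 2HG producing partner of a matched IDH1 knockdown line; potency means the concentration at half of the fitted maximal effect; 0% = DMSO-treated cells and -100% = media-only wells without cells; nearly all actives have a fitted effect of over 55% in size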
#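 Luminescent CellTiter-Glo readout after 48 hours of compound exposure at 37 degrees C defined viability of HT-1080-NT cells. Activity was normalized to DMSO wells and cell-free media wells; concentration-response curves were fitted and assigned curve classes.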
# DT40 TDP1 CPT – qHTS for Inhibitors of human tyrosyl-DNA phosphodiesterase 1 (TDP1): qHTS in cells in presence of CPT | 420,000 tested, 12% active | Potency, µM (top dose mostly 46.2 µM), without a hit: at the top dose activity change, negative = growth inhibition, hits mostly inhibitors | chicken DT40 Tdp1-/-;hTDP1 cells + 20 nM CPT, ATP luminescence, 48 h; further: potency means the concentration at half of the fitted maximal effect; nearly all actives have a fitted effect of over 55% in size
#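 Chicken DT40 Tdp1-/- cells complemented with human TDP1, 400 cells/well, exposed to compounds plus 20 nM camptothecin for at least 48 h at 37 C; viability read as ATP content by CellTiter-Glo luminescence.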
# HT1080 IDH1KD tx – qHTS for induction of synthetic lethality in tumor cells producing 2HG: qHTS for the HT-1080-IDH1KD cell line; 360,000 tested, 2% active; HT-1080 IDH1 knockdown viability, ATP luminescence, 48 h; AID 686971, 2013; Potency, µM (series often up to 46.1 µM), inactives show at the highest dose activity, negative = toxicity, most hits filed as cytotoxic;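 further: potency means the concentration at half of the fitted maximal effect; 0% = DMSO wells and -100% = cell-free medium wells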
#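 Cytotoxicity counter-line: IDH1KD HT-1080, 48 h, CellTiter-Glo. Curves classed by r2, magnitude and activity.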
# TDP1 cell noCPT – qHTS for Inhibitors of human tyrosyl-DNA phosphodiesterase 1 (TDP1): qHTS in cells in absence of CPT; Potency, µM (series often up to 46.2 µM), for inactives: at the highest dose activity change, negative = growth inhibition, actives largely listed as inhibitors; DT40 Tdp1-/- hTDP1 cells, no CPT, ATP luminescence, 48 h; AID 686978, 2013; 420,000 tested, 15% active; further: potency means the concentration at half of the fitted maximal effect; nearly all actives have a fitted effect of over 55% in size
#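 Cells were dispensed at 400 per well, compounds added by pin tool, plates incubated ≥48 hr at 37 °C, then CellTiter-Glo added for 30 min at room temperature before luminescence reading. Line: DT40 Tdp1-/- complemented with hTDP1; camptothecin omitted.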
# IL1B secr inh – qHTS for Inhibitors of Inflammasome Signaling: IL-1-beta AlphaLISA Primary Screen | THP-1 LPS/ATP IL-1B secretion, AlphaLISA, 16 h; active compounds read low | activity change, % at 57.5 µM | 360,000 tested, 4.7% active | AID 743279, 2014; in the data active means activity change below about -50%; inconclusive means mostly about -30% to -49%
#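 Secreted IL-1B measured by AlphaLISA bead assay after 16 h compound exposure of THP-1 cells; compounds (final up to 57.5 uM) added 1 h before LPS (250 ng/mL) and ATP (1.25 mM) stimulation; lower signal means less secretion.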
# * marks the source's active call; other numbers are inactive results; i = inactive; ? = inconclusive; . = no result shown; [ ] = dose if it differs, or a comment. Unless noted, the call rests on the fitted dose curve; in most records, active means well fitted curve in the direction sought with a large enough effect; inconclusive means small, poorly fitted or top-dose-only effect, or another doubt; inactive means no such curve, though single readings can be large; an effect the other way counts as inactive or inconclusive. Unless noted, on the % scale 0 is the no-effect control and ±100 the full control effect.
SMILES,HT1080NT lethal,DT40 TDP1 CPT,HT1080 IDH1KD tx,TDP1 cell noCPT,IL1B secr inh
OC(CNC1CCCCC1)COCCOc1ccc(Br)cc1 (centres undefined),?,13µM*,?,23µM*,i
Cc1ccc(C(c2sc3nc(-c4ccco4)nn3c2O)N2CCCCC2)cc1 (centres undefined),.,5%,.,-3%,.
CCc1ccc(-n2c(SCc3cccc(F)c3)nc3[nH]ncc3c2=O)cc1,.,21µM*,.,16µM*,.
COc1ccc(/C=C/C(=O)c2cccs2)c(OC)c1,.,1.1µM*,.,2.4µM*,.
Cn1c(Cc2ccccc2)nnc1SCc1nc2ccccc2c(=O)[nH]1,-18%,1%,-5%,-14%,5
CCc1nc2ccc(C(=O)Nc3cccc(OC)c3)cn2c1N(CC)CCN(C)C,3%,4%,19%,3%,-17
COc1cc(C(=O)OC(C)c2ccc(F)cc2)ccc1OCC(=O)N1CCOCC1 (centres undefined),1%,?,-2%,23µM*,32
COc1ccc(OC)c(NC(=O)CSc2cn(CC(=O)N3CCCCCC3)c3ccccc23)c1,.,?,.,21µM*,.
Cc1onc(-c2ccccc2Cl)c1C(=O)N(C)C1CCCCC1,-2%,4.6µM*,-6%,3.7µM*,22
C[n+]1c2n(c3ccccc31)N=C(c1ccccc1)CS2,?,2.3µM*,?,2.3µM*,?
COc1ccc(-c2nn(CCC#N)cc2C(=O)Nc2cccc(C(=O)O)c2)cc1OC,11%,-1%,6%,2%,5
CCOC(=O)N1CCc2c(sc3c2c(=O)n(CCc2ccccc2)c(=O)n3CC(=O)Nc2ccc(C)cc2)C1,.,9.2µM*,.,7.3µM*,.
Cc1ccc(S(=O)(=O)Nc2ccc3ccccc3c2[N+](=O)[O-])cc1,?,?,-21%,?,25
Cc1ccc(S(=O)(=O)c2[nH]c(-c3ccccc3)nc2SC(C)C(=O)O)cc1 (centres undefined),.,1%,.,?,.
COc1ccccc1CNC(=O)c1cc2ccccc2oc1=O,4%,-6%,7%,-10%,0
COc1ccc(CCn2c3c(c(=O)[nH]c2=S)CN(CC(C)C)CN3)cc1OC,2%,?,17%,?,.
CCN(CC)S(=O)(=O)c1ccc(N2CCN(CCOc3ccc(OC)cc3)CC2)nc1,-21%,18µM*,-5%,21µM*,-23
CCOC(=O)C1(CCCc2ccccc2)CCN(CC(O)CO)CC1 (centres undefined),-8%,-9%,-4%,?,0
CCCN1CCC(=O)N([C@H](CSc2ccccc2)Cc2ccccc2)CC1,2%,11µM*,0%,11µM*,-8
N#C/C(=C\c1cccnc1)c1nc2ccccc2[nH]1,?,?,?,5.8µM*,17
Cc1ccc(C)c(Cn2c(=O)n(Cc3ccccc3)c(=O)c3c2c2cc(C)ccc2n3C)c1,.,-9%,.,-17%,.
Clc1ccc(OCCCN2CCCCC2)c(Br)c1,-15%,?,-11%,?,-8
O=C(Nc1ccc(N2CCN(C(=O)c3ccc(Cl)cc3)CC2)cc1)c1cccs1,0%,-26%,0%,8%,0
CCn1cc(C(=O)OCC(=O)c2cc(C)n(-c3cccc(C(F)(F)F)c3)c2C)c(=O)c2ccc(C)nc21,-3%,?,2%,?,-66*
C=C[C@@H]1CN2CCC1C[C@H]2[C@H](O)c1ccnc2ccc(OC)cc12 (some centres undefined),1%,.,5%,.,.
SMILES,HT1080NT lethal,DT40 TDP1 CPT,HT1080 IDH1KD tx,TDP1 cell noCPT,IL1B secr inh
Cc1ccc(C(=O)N2CCN(c3ccc(NC(=S)NC(=O)Cc4ccccc4)cc3)CC2)cc1,0%,35µM*,1%,?,-15
CCCc1nc2ccc(C)cn2c1Cc1ccccc1,0%,?,-13%,?,33
Cc1cccc(N=C2NC(=O)/C(=C/c3cccn3C)S2)c1C,-18%,?,?,8.2µM*,-3
CCC1=C(OC(=O)N(CC)CC)N2C(=O)OC(=NCC3CC3)[C@]2(C)[C@H]2C1=CC[C@H]1C(=O)N(CC)C(=O)[C@H]12,13%,-6%,13%,3%,-8
O=c1cc(-c2ccc(O)c(O)c2)oc2cc(OC3OC(CO)C(O)C(O)C3O)cc(O)c12 (centres undefined),.,5%,.,-2%,.
Cc1ccc(C(=O)N2CCC(N3CCC(C(=O)N4CCOCC4)CC3)CC2)cc1,11%,-5%,5%,-20%,12
COc1ccc(Br)cc1CN1CCN(S(=O)(=O)Cc2ccccc2)CC1,-3%,?,1%,8.2µM*,7
COc1ccccc1-n1cc(CN2CCOc3ccc(CN4C[C@@H](C)O[C@@H](C)C4)cc3C2)cn1,.,-11%[9.04 µM],.,?,.
COc1cccc(/C=N/NC(=O)CN2CC(c3ccccc3)CC2=O)c1OC (centres undefined),5%,-3%,11%,14%,-1
O=C1Cc2ccccc2Sc2ccccc21,-2%,-20%,-2%,?,3
CCOC(=O)N1CCC(NC(=O)c2cnn(-c3ccccc3)c2C2CCN(C(=O)OC(C)(C)C)CC2)CC1,.,-10%,.,-7%,.
Cc1nn(-c2ccccc2)c(Cl)c1C(=O)OCC(=O)NCCc1ccccc1,-1%,?,-4%,?,?
COC(=O)C1=C(C)N(Cc2ccccc2)C(=O)N[C@H]1c1ccccc1,3%,?,2%,-21%,-23
Cc1ccc(NC(=O)c2ccc([N+](=O)[O-])s2)cc1S(=O)(=O)N1CCOCC1,?,16µM*,21µM*,16µM*,43
O=C(Nc1cccnc1)c1ccc([N+](=O)[O-])s1,?,0.73µM*,?,0.65µM*,-2
COc1cc2nc(N(C)C)c(CNC3CCOC(C)(C)C3)cc2c(OC)c1OC (centres undefined),.,-7%[9.04 µM],.,-23%,.
Cc1ccc([C@H]2C[C@H](n3cc(-c4ccc(F)cc4)nn3)[C@@H](O)CN2C(=O)c2cccs2)cc1,12%,5%,11%,?,-51*
CC(C)C[C@H]1CN=C(N(C)C)N1CCCCc1ccccc1,-13%,5.2µM*,-4%,2.6µM*,?
c1ccc2nc(NN=C3CCCCC3)ccc2c1,-4%,?,0%,?,23
COc1ccc(NC(=O)C2(C)CCN2Cc2ccc(SC)cc2)cc1OC (centres undefined),-12%,16µM*,-8%,?,-18
COc1ccc(NC(=O)c2cc3c(=O)n(Cc4ccco4)ccc3nc2C)cc1,.,-7%,.,?,.
CCN=C1NN=C(c2c[nH]c3ccccc23)CS1,-24%,-14%,-16%,-24%,-106*

# Assay outcomes: PubChem, National Center for Advancing Translational Sciences (NCATS)
